Screening data: PubChem, Broad Institute
In the library only some 4% were active in any assay of this set; here they are far more common.
MITF TRPM1 HTS: activators of MITF-driven TRPM1 promoter reporter, primary screen, cell-based, SK-MEL-5, luciferase, single point; SK-MEL-5 TRPM1-promoter luciferase, 24 h; % of positive control, neutral wells = 0; activation, % at 12.5 µM; 0.75% of 300,000 active;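 active = mean activation of at least 80% with every replicate also reaching 80%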;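 also: 0% = neutral control wells and 100% = parthenolide positive control wells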
TRPM1 prom inh: inhibitors of MITF-dependent TRPM1 promoter reporter, primary screen, cell-based, SK-MEL-5, single point, luciferase; 0.83% of 330,000 active; inhibition, % at 12.5 µM; SK-MEL-5 TRPM1 promoter luciferase, 24 h;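 active = mean inhibition across replicates of 60% or more, whatever share of single replicates reaches that level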
Wnt act: Wnt/beta-catenin pathway activators, primary screen, cell-based, plate reader, single point. Wnt/beta-catenin reporter cell assay, activator. activation, % at 9.35 µM. 1.2% of 300,000 active. AID 743398, 2014; in the data active = activation above about 30%, passing the limit was not always enough;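 also: 0% = neutral control wells and 100% = positive control wells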
PAX8 reporter: inhibitors of PAX8-driven TPO luciferase reporter, primary screen, RMG-I cells, single concentration | SteadyGlo, 24 h | inhibition, % at 12.6 µM | 1.2% of 360,000 active | AID 652154, 2013;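 active = mean replicate inhibition at least 60% with every replicate also reaching 60%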;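 also: luciferase light reporting Pax8 driven TPO promoter activity; plate controls were median of neutral control wells for no effect and mitoxantrone controls for full effect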
esBAF inh: Bmi1 luciferase reporter increase in mESCs, primary screen, esBAF inhibitor project, mouse ES cells, Bmi1 luciferase knock-in, single point. 2% of 350,000 active. reporter increase, % at 12.5 µM. 24 h; 100% = twice the neutral-well signal. AID 602393, 2012; in the data active = activation above about 40%;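 also: 0% = median of the plate's neutral control wells and 100% = double that signal; a rise in the Bmi1 reporter signal indicates esBAF inhibition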
EWS-Fli block: EWS/Fli-driven NR0B1 reporter inhibitors, primary screen, A673 cells, NR0B1 luciferase, luminescence, MLPCN library; inhibition, % at 12.6 µM; 0.67% of 350,000 active; viability-normalised; AID 651661, 2012;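 active = mean inhibition of at least 50% after viability correction, with every replicate also passing that limit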;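 also: firefly luciferase signal divided by Alamar Blue viability fluorescence both relative to DMSO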
* hit, by the source's call; ? = inconclusive; · = not tested or not shown; ! = not confirmed by another sample.

SMILES | MITF TRPM1 HTS | TRPM1 prom inh | Wnt act | PAX8 reporter | esBAF inh | EWS-Fli block
COc1ccc(CN(C)C(=O)c2cccc(NC(=O)CC3SC(N4CCCCC4)=NC3=O)c2)c(OC)c1 (stereo not drawn) | -60.3 | 63.3* | -2.8 | 54.6 | -38.5 | 17.1
CCCC#Cc1ccc([C@H]2[C@H](C#N)N(S(=O)(=O)c3cccc(F)c3)[C@H]2CO)cc1 | · | · | · | 54.7 | -0.1 | 8.9
O=C(Nc1ccc2nc3n(c(=O)c2c1)CCCC3)c1ccccc1F | 38.6 | -37.9 | 10.5 | -47.8 | 44.9* | -65.0
COc1ccc(S(=O)(=O)N(C)C[C@H]2OCCCC[C@@H](C)Oc3ccc(NC(=O)Nc4ccc(C(F)(F)F)cc4)cc3C(=O)N([C@@H](C)CO)C[C@@H]2C)cc1 | · | · | · | 54.9 | 0.3 | 63.5*
Cc1noc(C)c1S(=O)(=O)Nc1ccc2c(c1)C(=O)N([C@H](C)CO)C[C@@H](C)[C@@H](CN(C)S(=O)(=O)c1cn(C)cn1)O2 | · | · | · | -20.6 | 6.9 | -3.5
C[C@@H]1CN([C@@H](C)CO)C(=O)Cc2cc(NC(=O)Nc3ccc(F)cc3)ccc2O[C@@H]1CN(C)Cc1ccc(Oc2ccccc2)cc1 | · | · | · | -4.7 | -4.9 | 7.3
Cc1ccc(N=Cc2sc(O)c3ccccc23)cc1 | · | -42.0 | 84.1* | -144.9 | 94.4* | ·
CCOc1ccc(-c2cc(C(=O)NC3CCCCC3)[nH]n2)c(C)c1 | · | · | 3.7 | -81.0 | 57.4* | -127.2
Cc1cccc(Nc2nc(-c3cccs3)cs2)n1 | 31.6 | -31.9 | 6.3 | · | 50.0* | ·
COc1cc2c(cc1NC(=O)C(F)(F)F)-c1ccc(NC(=O)C(F)(F)F)cc1C2 | 31.4 | -37.1 | 5.9 | · | · | -12.8
CN(C)c1ccc(-c2csc(C(C)(O)c3ccccc3)n2)cc1 (stereo not drawn) | · | · | 3.7 | -132.9 | 56.1* | -81.9
O=C1C(O)=CC(=C(c2ccccc2)c2ccccc2)c2ccccc21 | -64.3 | 61.3* | -2.9 | 23.3 | 1.4 | -21.7
COC(=O)c1cc(C(=O)N2CCN(c3cccc(Cl)c3)CC2)cc([N+](=O)[O-])c1 | -7.8 | 5.4 | -3.6 | 56.7 | -21.2 | 50.9*
C[C@H](CO)N1C[C@H](C)[C@@H](CN(C)C(=O)C2CCC2)Oc2cc(C3=CCCC3)ccc2S1(=O)=O | · | · | · | · | -2.9 | 7.1
O=C1C(=Cc2ccco2)CCC1=Cc1ccco1 | 22.3 | -21.7 | -0.2 | 0.9 | 1.0 | -25.5
COC(=O)C(CC(=O)c1ccccc1)CC(=O)c1ccccc1 | 32.2 | -30.1 | 0.8 | -34.6 | 53.4* | -18.6
O=C(C[C@@H]1C=C[C@@H](NS(=O)(=O)c2ccc(F)cc2)[C@H](CO)O1)NCc1ccccc1F | · | · | · | · | · | -2.6
C=CCOc1ccccc1CN(C(=O)CCl)c1ccc2c(c1)OCO2 | -48.0 | 49.4 | 4.8 | 120.8* | -6.1 | 58.9*
CCCCCCN(C(=O)CCCCCN1C(=O)NC(c2ccc(-c3ccccc3)cc2)C(C(=O)OCc2ccccc2)=C1C)C(C(=O)NCCCC)c1ccc(-c2ccccc2)cc1 (stereo not drawn) | · | · | -4.4 | -4.9 | · | -13.1
CNC(=S)Nc1ccc(OCc2ccccc2)cc1 | 18.5 | -12.9 | 1.6 | -36.2 | 40.9* | -18.1
Cc1nn(C(=O)c2cccs2)c(N)c1-c1ccccc1 | 89.5* | -96.3 | 46.7* | -225.6 | 85.3* | -76.5
Cc1ccc(Cn2cc(SCC(=O)Nc3nccs3)c3ccccc32)cc1 | · | · | 13.2 | -73.0 | 37.8 | -51.5
COc1ccccc1C#Cc1ccc2c(c1)O[C@@H](CN(C)Cc1ccncc1)[C@H](C)CN([C@@H](C)CO)S2(=O)=O | · | · | · | 101.3* | -1.3 | 33.5
COc1ccc(-c2csc(N3CCC(C(N)=O)CC3)n2)cc1 | 42.9 | -41.9 | 7.8 | -91.8 | 50.1* | -22.4
COC(=O)c1c(NC(=O)c2ccc(C)o2)sc2c1CCCCC2 | · | -68.3 | 52.2* | -205.3 | 62.5* | ·
SMILES | MITF TRPM1 HTS | TRPM1 prom inh | Wnt act | PAX8 reporter | esBAF inh | EWS-Fli block
O=C1/C(=C/c2ccccc2F)SC(=S)N1CC(=O)N1CCCCC1c1cccnc1 (stereo not drawn) | -11.8 | 12.0 | -0.6 | 100.1* | -1.6 | 10.1
CCN(CC)CCN1C(=O)C(O)=C(C(C)=O)C1c1ccccc1[N+](=O)[O-] (stereo not drawn) | · | 7.4 | 2.7 | 15.1 | · | 14.2
COc1ccc(CCNC(=O)[C@H](C)N2C(=O)N3CCc4c([nH]c5ccccc45)[C@@]3(C)C2=O)cc1OC | -12.1 | 14.9 | -3.0 | · | -10.6 | 5.8
CSc1cnnc2ccccc12 | -14.3 | 15.2 | 2.8 | 45.8 | · | 16.2
COc1cccc(-c2sc3ccc(OC)cc3c2-c2ccc(O)cc2)c1 | 6.3 | -6.3 | 4.1 | -15.8 | 0.0 | 7.7
CN(C)CCn1c(NC(=O)c2ccc(Cl)cc2)nc2ccccc21 | 27.0 | -22.2 | · | · | 55.6* | ·
COc1ccc(OC)c2sc(N(CCCN(C)C)C(=O)CCS(=O)(=O)c3ccccc3)nc12 | -19.8 | 21.3 | -9.9 | 108.4* | · | 43.0
Cc1cc(-c2ccncc2)n2ncc(-c3ccccc3)c2n1 | · | · | 19.2 | 18.2 | 16.8 | -19.0
CCC(=NCCc1c(C)[nH]c2ccc(OC(F)(F)F)cc12)C1=C(O)CC(c2ccccc2)CC1=O (stereo not drawn) | -3.5 | 7.3 | -1.3 | 11.1 | · | 50.8*
COc1cc(/C=N/Nc2ccc(Cl)c(C(=O)O)c2)ccc1OC(=O)c1cccs1 | -5.3 | 15.0 | 37.5* | -13.7 | 14.0 | -52.7
Cn1cc(Cl)cc(C(=O)Nc2ccccc2)c1=O | 46.5 | -45.0 | 21.5 | -53.2 | ? | -69.6
CCCC(=O)NC(c1ccc(Cl)cc1)c1ccc2cccnc2c1O (stereo not drawn) | -73.2 | 74.7* | -10.0 | 85.3* | -58.0 | 45.5
COc1ccc(N=Nc2ccc3ccccc3c2)c(O)c1 | · | -13.2 | 6.5 | -74.2 | -38.1 | 33.2
Brc1ccccc1/C=N/Nc1ccccn1 | 35.5 | -32.0 | 22.2 | -61.6 | · | -64.9
COc1cccc(C#Cc2ccc([C@H]3[C@@H](CO)N4C(=O)CN(C(=O)c5ccncc5)C[C@@H]34)cc2)c1 | · | · | · | 5.5 | · | -7.0
